Source: PubChem BioAssay (National Center for Advancing Translational Sciences (NCATS))
Only some compounds are listed: those with a hit (about 4.7% of all), similar ones and a draw of the others.
D1 antagonist = human D1 dopamine receptor antagonism; P21728; HEK293 TREx D1 cells, calcium flux, dopamine EC80; stronger effect = lower value; activity change, negative = inhibition, % at 10 µM; hit rate 3.2% among 360,000; AID 504652; in the data active = activity change below about -30%; note: % is set by controls: 0 for no effect and ±100 for the full control effect
Target sequence (P21728 whole entry, looked up): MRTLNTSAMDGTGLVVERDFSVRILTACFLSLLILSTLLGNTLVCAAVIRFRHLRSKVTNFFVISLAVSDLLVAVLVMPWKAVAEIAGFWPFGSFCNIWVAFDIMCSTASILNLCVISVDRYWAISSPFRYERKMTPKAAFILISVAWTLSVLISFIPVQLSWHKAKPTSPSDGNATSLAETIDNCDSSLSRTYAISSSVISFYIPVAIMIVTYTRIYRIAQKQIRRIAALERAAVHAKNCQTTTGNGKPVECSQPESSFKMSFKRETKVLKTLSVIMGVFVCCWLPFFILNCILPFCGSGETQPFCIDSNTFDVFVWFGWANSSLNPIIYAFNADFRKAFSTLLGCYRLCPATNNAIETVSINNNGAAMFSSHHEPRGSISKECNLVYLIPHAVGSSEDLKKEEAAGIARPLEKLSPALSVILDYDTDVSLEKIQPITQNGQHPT
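Calcium flux readout: force-coupled, inducible Hek293 Trex D1 line, cells induced overnight at 30 C with tetracycline, dye-loaded 30–90 min at RT. Antagonism scored against EC80 dopamine challenge given 180 s after compound.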
TRHR enhancer = allosteric enhancers of human TRH receptor. AID 493056. enhancement, % at 2 µM. P34981. TRHR cells, fluo-8 calcium fluorescence, EC20 TRH enhancement. hit rate 0.66% among 360,000; in the data active = enhancement above about 30%; note: 0% is about no effect
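TRHR-expressing cells loaded with fluo-8 calcium dye were read kinetically (ex 480/em 530) during compound addition, then stimulated with an EC20 of TRH (10 nM final). Enhancement of the Gq-mediated intracellular calcium response was scored.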
TRHR agonist = agonists of human TRH receptor; P34981; TRHR cells, calcium flux fluo-8, FDSS agonist mode; activation, % at 2 µM; hit rate 0.18% among 360,000; AID 493084; note: 0% is about no effect
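In this calcium-flux screen, cells bearing human TRHR are dye-loaded with fluo-8, baselined for 10 cycles, then exposed to library compounds; positive kinetic calcium responses during the agonist phase mark hits, with TRH as control.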
D1 agonist = activates the human D1 dopamine receptor. P21728. HEK293 T-REx D1 cells, calcium flux, agonist mode. activation, % at 2 µM. hit rate 1% among 360,000. AID 504660; note: 0% is about no effect
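Tetracycline-induced HEK293 TREx D1 cells, force-coupled to calcium signalling, were dye-loaded with a no-wash calcium kit. Compound was pin-added after a 10 s baseline. Fluorescence was read kinetically at 1 cycle/s for 180 s, with calcium rises flagged as agonism.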
D1 PAM = human D1 dopamine receptor positive modulation. P21728. HEK293 TREx D1 cells, calcium flux, dopamine EC20 potentiation. potentiation, % at 10 µM. hit rate 0.036% among 360,000. AID 504651; in the data active = potentiation above about 30%; note: 0% is about no effect
Active calls of the source: *. Cut-off read from the data, not from the text of the source, unless noted: active = activation above about 30%; inactive = the rest.

SMILES | D1 antagonist | TRHR enhancer | TRHR agonist | D1 agonist | D1 PAM
Cc1ccc(S(=O)(=O)N(C)Cc2ccc(C(=O)N/N=C/c3ccc(OC(F)F)cc3OC(F)F)cc2)cc1 | -13 | 6 | 1 | 4 | -4
COc1ccc(-n2c(=O)c3c4c(sc3n(CC(=O)N3CCCCC3C)c2=O)CCC4)c(OC)c1 (stereo not drawn) | -71* | -1 | -1 | 0 | 0
COc1cc2cc(C(=O)N3CCc4ccccc4C3)[nH]c2cc1OC | -33* | 1 | -1 | -1 | -7
CCNC(=O)COC(=O)c1cc(C)nc2ccccc12 | -19 | 2 | 0 | 2 | 16
O=C(c1cc2cc3ccc(Cl)cc3nc2o1)N1CCN(c2cccc(Cl)c2)CC1 | 4 | -2 | 0 | -2 | 1
O=C(O)CCC(=O)N1CCN(c2nc(-c3ccccc3Cl)c3cc(Br)ccc3n2)CC1 | -5 | 9 | 0 | 66* | 2
C/C(=N\NC(N)=O)c1ccc(-n2ccnc2)cc1 | -44* | -2 | 0 | 3 | -1
O=C(Nc1cccc(C(F)(F)F)c1)c1cc(S(=O)(=O)N2CCCC2)c[nH]1 | 4 | -3 | 0 | 1 | -3
N#Cc1cc2c(nc1SCc1cccc(Cl)c1)CCCCC2 | -39* | 2 | 0 | 2 | -3
CC(Nc1ccc(S(=O)(=O)N2CCN(C)CC2)cc1[N+](=O)[O-])c1ccccc1 (stereo not drawn) | -73* | -6 | 0 | 1 | -6
CCC1(c2ccc(F)cc2)NC(=O)N(CC(=O)NC2CC2)C1=O (stereo not drawn) | 13 | 20 | 0 | 1 | -5
O=C(Nc1nnc(S(=O)(=O)N2CCc3ccccc32)s1)c1cccc(Cl)c1 | -7 | -4 | 0 | 1 | -1
Cc1ccc(S(=O)(=O)c2c(Nc3cc(F)ccc3F)sc(C(=O)c3ccc(F)cc3)c2N)cc1 | -69* | -8 | 7 | 57* | 4
O=C(NC1=NCCS1)c1cc(-c2ccc(F)cc2)nc2ccccc12 | -37* | 10 | 1 | -1 | -4
Cc1nnc(NC(=O)c2ccco2)s1 | -52* | 1 | 1 | 0 | -3
COc1ccc(-n2nc([N+](=O)[O-])c(=NCCc3cccc(C)c3)n2O)cc1 | -35* | 4 | -2 | 4 | 3
CCOC(=O)c1c(NC(=O)CN2C(=O)NC(C)(c3ccc(OC(F)F)cc3)C2=O)sc(C)c1C (stereo not drawn) | 21 | 3 | 3 | 31* | -1
COc1cc2ncnc(NCc3ccccc3)c2cc1OC | -2 | -1 | 0 | 2 | -8
Cc1cc(OCC(=O)N2CCN(c3ccc(F)cc3)CC2)c2c(C)cc(=O)oc2c1 | -33* | 3 | 0 | 0 | -3
NC1=NC2(CCCCC2)N=C(Nc2ccc(Br)cc2)N1 | -37* | 1 | -1 | 2 | -11
N#Cc1ccccc1S(=O)(=O)N1CCN(C(=O)[C@H](Cc2ccccc2)NC(=O)c2ccco2)CC1 | -34* | 2 | 1 | 0 | -10
COc1ccccc1CNC(=O)c1ccc2c(c1)N(Cc1cc(C)ccc1C)C(=O)c1ccccc1S2 | -38* | -1 | 1 | 4 | -1
COc1ccc(S(=O)Cc2ccc(C(=O)NCc3cccc(OC)c3)o2)cc1 (stereo not drawn) | -35* | -3 | 0 | 2 | -2
Cc1cccc(/N=C/c2nc(-c3ccccc3Br)oc2O)n1 | -14 | 1 | 0 | -3 | -1
FC(F)(F)c1ccc(NC(=S)NCc2ccccc2)cc1 | -37* | -6 | 0 | 22 | -8
SMILES | D1 antagonist | TRHR enhancer | TRHR agonist | D1 agonist | D1 PAM
Cc1cccc(-n2c(SCC(=O)Nc3ccccc3C)nc3c(oc4ccccc43)c2=O)c1 | 2 | -3 | 0 | 1 | 2
O=C(Nc1cccc(Cl)c1)c1cc(N=Nc2ccc([N+](=O)[O-])cc2Cl)ccc1O | -54* | -3 | 1 | 21 | -9
Cc1cccn2c(=O)cc(CSc3nnc(NC(=O)c4ccc(F)cc4)s3)nc12 | -3 | -3 | 0 | 0 | 0
COC(=O)CN1C(c2cccc(Cl)c2)=Nc2ccc(Cl)cc2C1c1ccccc1 (stereo not drawn) | 12 | -7 | 1 | 11 | 4
Cc1cc(C)c(S(=O)(=O)NCc2csc(-c3ccccc3)n2)c(C)c1 | -25 | 7 | -1 | 10 | 6
CCCOc1ccc(Oc2ccc(S(=O)(=O)N3CCN(C)CC3)cn2)cc1 | -37* | -6 | 0 | 5 | -3
O=C(c1nc2n(n1)C(c1ccc(Cl)cc1)C=C(c1ccccc1)N2)N1CCOCC1 (stereo not drawn) | 7 | 6 | 33* | 27 | 3
CSc1ccc(CCNC(=O)CN2C(=O)COc3ccc(S(=O)(=O)N4CCCCCC4)cc32)cc1 | -6 | 8 | -2 | 8 | 2
COc1ccc(OC)c(N/C(=N/C(=S)Nc2ccccc2)Nc2nc(C)cc(C)n2)c1 | -31* | 3 | 0 | 2 | -8
O=C(c1cc2cc(Cl)ccc2[nH]1)N1CCc2ccccc2C1 | -57* | 6 | 0 | 6 | -8
O=[N+]([O-])c1ccc(-c2ccc(/C=N/Nc3nc(NCc4ccccc4)nc(N4CCOCC4)n3)o2)cc1 | -12 | -1 | 21 | 74* | 2
COC(=O)CN(C)C(=O)c1ccccc1OC1CCN(S(C)(=O)=O)CC1 | 0 | 35* | -1 | 1 | 4
COc1ccccc1N1CCN(C(=O)CSc2nnnn2C2CC2)CC1 | -13 | -10 | 0 | 2 | -3
Cc1ccc2nc(-c3cccc(NC(=O)CSc4ccc(Cl)cc4)c3)oc2c1 | -1 | -1 | 2 | 5 | -4
CCOC(=O)c1ccc(NC(=S)N2CCSC2c2ccc(OC)cc2)cc1 (stereo not drawn) | 19 | 7 | -1 | 40* | 10
CCOc1ccccc1C(=O)Nc1ccc(NC(=O)c2ccccc2)cc1 | 5 | 34* | 1 | 2 | -2
O=C(COc1ccc(Cl)cc1)Nc1ccc2nc(SCC(=O)N3CCCC3)sc2c1 | -13 | -5 | 0 | 7 | -1
CC(=O)OC1COC(OC2C(O)C(C)OC(OC3C(OC4CCC5(C)C(CCC6(C)C5CC=C5C7CC(C)(C)CCC7(C(=O)O)CCC56C)C4(C)CO)OCC(O)C3O)C2O)C(O)C1OC(C)=O (stereo not drawn) | 187 | -10 | 16 | 323* | 26
CCCCc1cc(=O)oc2cc(OCC(=O)NCc3ccccn3)ccc12 | -42* | 3 | -1 | 3 | 1
COc1ccc(NC(=O)C(=O)NCC2(c3ccccc3)CCCC2)c(OC)c1 | -4 | -1 | 2 | 1 | 0
COc1ccccc1Nc1c2ccccc2nc2ccccc12 | -52* | 0 | 0 | 3 | -6
Cc1ccc(S(=O)(=O)c2nc(S(C)(=O)=O)sc2N(C)Cc2ccccc2)cc1 | -18 | -7 | -1 | 1 | -3
COc1ccc(NC(=O)CCc2c(C)nc3c(-c4ccccc4)c(C)nn3c2C)cc1Cl | -19 | 4 | 0 | 5 | -2
Cc1cc(Cl)ccc1NC(=O)CN1C(=O)COc2ccc(S(=O)(=O)Nc3ccccc3)cc21 | -13 | -6 | 0 | 0 | -2
